Source: PubChem BioAssay
Rab9 prom act – qHTS Assay for Rab9 Promoter Activators. Huh7 Rab9 promoter-luciferase reporter, luminescence, 24 h. Potency, µM (top dose mostly 9.22 µM), without a hit: at the highest dose activation, negative = inhibition, hits mostly activators. 320,000 tested, 2.8% active. AID 485297, 2010; note: % of control where 0% means no effect; nearly all actives have a fitted effect of over 60% in size
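Huh7 cells stably carrying a Rab9 promoter-luciferase reporter, 1500 cells per well in OP-MEM I with 10% FBS, treated with compound 24 hours at 37C. Luciferase activity read by luminescence after 10 minutes with Amplite reagent.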
SMN2 splice enh – qHTS Assay for Enhancers of SMN2 Splice Variant Expression. HEK293 SMN2-luciferase splicing reporter, luminescence, 30-36 h. 210,000 tested, 2.8% active. Potency, µM (top dose mostly 46.1 µM), for the others: at the highest dose activity change, positive = activation, hits mostly activators; note: % of control where 0% means no effect; nearly all actives have a fitted effect of over 55% in size
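HEK293 cells carry an SMN2 minigene-luciferase reporter in which exon 7 inclusion puts luciferase in frame. Cells were seeded at 2000 cells/well, attached for 10-12 hours, then exposed to compounds for 30-36 hours at 37C before ONE-Glo luminescence.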
FLuc counter – qHTS profiling assay for firefly luciferase inhibitor/activator using purifed enzyme and Km concentrations of substrates (counterscreen for miR-21 project) | AID 588342, 2011 | Potency, µM (titrated, usually from 57.5 µM), inactives show at the top dose activity change, negative = inhibition, hits mostly inhibitors | 360,000 tested, 6.9% active | purified FLuc, Km substrates, luminescence inhibition;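 note: plate controls were vehicle for no effect and reference inhibitor for full effect; nearly all actives have a fitted effect of over 55% in size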
Target sequence (P08659 whole entry, looked up): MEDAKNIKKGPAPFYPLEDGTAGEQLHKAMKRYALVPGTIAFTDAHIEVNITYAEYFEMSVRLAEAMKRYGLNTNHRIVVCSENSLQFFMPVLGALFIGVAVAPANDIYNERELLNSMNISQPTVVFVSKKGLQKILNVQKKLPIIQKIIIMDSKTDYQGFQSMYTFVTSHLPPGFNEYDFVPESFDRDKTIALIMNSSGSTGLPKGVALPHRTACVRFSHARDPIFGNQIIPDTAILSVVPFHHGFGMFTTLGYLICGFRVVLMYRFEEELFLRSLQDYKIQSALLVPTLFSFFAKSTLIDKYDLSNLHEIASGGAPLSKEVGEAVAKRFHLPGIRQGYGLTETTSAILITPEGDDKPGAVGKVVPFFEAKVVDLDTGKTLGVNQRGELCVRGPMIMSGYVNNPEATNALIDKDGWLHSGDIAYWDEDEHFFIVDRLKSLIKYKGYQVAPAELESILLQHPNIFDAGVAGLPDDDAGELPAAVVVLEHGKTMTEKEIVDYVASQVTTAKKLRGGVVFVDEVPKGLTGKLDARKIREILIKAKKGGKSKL
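Purified P. pyralis luciferase (10nM final) with 10uM D-luciferin and 10uM ATP (Km levels) in 50mM Tris acetate pH 7.5, 10mM Mg acetate, 0.01% Tween-20, 0.05% BSA; qHTS 6-point titration, ~60 µM downward; luminescence read.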
NPC1 prom act – qHTS Assay for NPC1 Promoter Activators; Huh7 NPC1 promoter luciferase reporter, 24 h; Potency, µM (titrated, usually from 9.22 µM), for the others: top-dose activation, most hits filed as activators; 320,000 tested, 2.4% active; AID 485313, 2010; note: % of control where 0% means no effect; nearly all actives have a fitted effect of over 60% in size
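Readout is luciferase luminescence, reflecting NPC1 promoter activation in stably transfected Huh7 cells after 24 h compound exposure at 37 °C in reduced-serum medium with 10% FBS.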
ELG1 genotox – qHTS screen for small molecules that induce genotoxicity in human embryonic kidney (HEK293T) cells expressing luciferase-tagged ELG1 | Potency, µM (top dose mostly 46 µM), without a hit: at the highest dose activity change, positive = activation, actives largely listed as activators | 330,000 tested, 1.3% active | HEK293T ELG1-luciferase reporter, luminescence, 16 h; note: % of control where 0% means no effect; nearly all actives have a fitted effect of over 60% in size
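Step 1: seed 2,000 HEK293T ELG1-luciferase cells per well. Step 2: add compound or DMSO, incubate 16 hr at 37 °C. Step 3: ONE-Glo, 30 min at room temperature, read luminescence.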
* hit, by the source's call; ? = inconclusive; · = no result shown; [ ] = remark or other dose. Most compounds without a hit are left out; they make up all but 7.4% or so of the library. Calls come from the whole dose curve; as a rule, active = well fitted curve in the direction sought with a large enough effect; inconclusive = small, poorly fitted or top-dose-only effect, or another doubt; inactive = no such curve, though single readings can be large; an effect the other way counts as inactive or inconclusive. Potency is the fitted concentration of half-maximal effect.

SMILES	Rab9 prom act	SMN2 splice enh	FLuc counter	NPC1 prom act	ELG1 genotox
S=c1[nH]nc(-c2cc3c(s2)-c2ccccc2CC3)o1	?	14µM*	17µM*	26%	?
Oc1c(Br)cc(/C=N/Nc2ccc(Cl)nn2)cc1Br	-6%	·	-5%	0%	-1%
S=C(c1ccc(-c2cccc(Cl)c2)o1)N1CCOCC1	3.5µM*	25µM*	5.4µM*	3.2µM*	3.5µM*
NC(C(=O)O)c1cc(O)cc(O)c1 (centres undefined)	·	-1%	·	·	·
S=C(Nc1nc2c(s1)CCCC2)NC1CC1	2.5µM*	·	12µM*	?	?
O=C(NCc1ccco1)c1cc(-c2ccccc2)on1	2.8µM*	13µM*	?	?	18µM*
CCCCNC(=O)Nc1ccc(C2SCCS2)cc1	?	·	15µM*	?	?
CC1CCCC(C)N1C(=O)Cn1nnc(-c2ccc([N+](=O)[O-])cc2)n1 (centres undefined)	1%	·	1%	-3%	-8%
N#C/C(=C\c1ccccn1)c1ccccn1	?	·	?	29%	5%
COc1ccc(CC(=O)NCc2ccc3c(c2)CCN3C(=O)c2cccc(C)c2)cc1	·	·	0%	·	·
CCOc1ccccc1/C=N/Nc1ccnc(=O)[nH]1	-5%[1.84 µM]	·	-3%	5%	7%
Cc1cc(C)cc(C(=O)NCC(=O)OC(C)C(=O)N(C)c2ccccc2)c1 (centres undefined)	-6%	11%	6%	-3%	-4%
Fc1ccc(CSc2nc3ncccc3[nH]2)cc1	?	?	13µM*	?	?
COc1ccc(NC(=O)CCC(=O)c2cccs2)c(OC)c1	14%	·	?	18%	26%
COCc1cc(C)nc2sc3c(c12)NC(c1ccccc1C(=O)O)N(c1cccc(C(F)(F)F)c1)C3=O (centres undefined)	·	-6%	?	·	·
COc1cccc(C2C(=O)c3ccccc3C2=O)c1	5%	·	27µM*	-8%	2%
O=c1c2sccc2n(Cc2cc(=O)n3ccccc3n2)c(=O)n1-c1cccc(C(F)(F)F)c1	·	-1%	-9%	·	·
CCCCNC(=S)NNC(=O)c1cc(-c2cccnc2)nc2ccccc12	0%	·	15µM*	-2%	0%
COC(=O)c1ccc(CC(=O)c2nc3ccccc3s2)cc1	2.8µM*	1%[1.84 µM]	3µM*	?	?
CCOC(=O)C1(Cc2ccccc2C(F)(F)F)CCN(CC2CC2)CC1	-16%	·	1%	-5%	-7%
CC(C)(C)NC(=O)Cn1c(Cl)nc2ccccc21	-4%	-10%	-10%	-2%	-3%
CCN1/C(=C\C(=S)Nc2ccccc2)Sc2ccccc21	2.8µM*	?	13µM*	?	?
COc1ccc2oc(C(=O)Nc3nnc(C)s3)c(C)c2c1	0.71µM*	·	0.6µM*	?	3.3µM*
CC(C)Oc1ccc(CNC(=O)c2ccc3c(c2)nc2n3CCCCC2)cc1	·	·	9.5µM*	·	·
CN(c1ccc(O)cc1)S(=O)(=O)c1ccc2ccccc2c1	4µM*	·	19µM*	?	?
SMILES	Rab9 prom act	SMN2 splice enh	FLuc counter	NPC1 prom act	ELG1 genotox
CCc1ccc(/C=C2\SC(N3CCCC3)=NC2=O)cc1	-5%	-38%	17µM*	-1%	3%
O=C(c1cnccn1)N1CCC2(CCN(Cc3ccncc3)CC2)CC1	·	-3%	·	·	·
COc1cccc(-c2cc(C(F)(F)F)n3nc(N)nc3n2)c1	-4%	-8%	0%	2%	5%
CCCCOC(=O)Nc1ccc(N2CCCCC2)cc1	3.2µM*	11µM*	3µM*	2.2µM*	?
Cc1ccc(NC(=O)c2ccc3nc[nH]c3c2)c(O)c1	?	13µM*	19µM*	3.2µM*	?
O=C1CC(c2ccc3c(c2)OCO3)Sc2nc3ccccc3n21 (centres undefined)	18%	?	1.5µM*	4µM*	?
NC(=O)C1CC(=O)N(c2ccc(OCC(=O)Nc3ccccc3F)cc2)C1 (centres undefined)	2.2µM*	·	17µM*	?	?
c1ccc(-c2cnc(CSc3nnc4ccccn34)o2)cc1	1µM*	11µM*	11µM*	1.6µM*	4.1µM*
CC(=O)CCc1ccc(OCC(=O)Nc2cccc(S(=O)(=O)N(C)c3ccccc3)c2)cc1	-12%	·	11µM*	-2%	-2%
Cc1ccc2nc(SCc3cn4cccnc4n3)[nH]c2c1	3%	7%	?	3%	13%
O=C(Nc1ccc(C2SCCS2)cc1)c1ccccc1	1.4µM*	·	0.85µM*	1.1µM*	?
O=C(NC1CCCCC1)c1ccc(Cn2c(SCc3ccccc3F)nc3cccnc32)cc1	·	·	8.5µM*	·	·
O=S(=O)(Nc1cccc(-c2cn3ccsc3n2)c1)c1ccc(F)cc1	6%	-24%	?	-2%	?
CC(=O)Nc1cccc(C(=O)Nc2ccccc2C(=O)O)c1	8%	5%	24µM*	-1%	-1%
COc1ccc(S(=O)(=O)N2CCN(C(=O)N3CCOCC3)C2C)cc1 (centres undefined)	3%	·	0%	2%	11%
CCOC(=O)c1cc(-c2ccccc2)sc1N	?	?	21µM*	29%	15%
Cc1cc2cc(CN(CCN(C)C)C(=S)NCc3ccco3)c(=O)[nH]c2cc1C	-3%	-16%	1%	-5%	-3%
Cc1ccc(NC(=O)c2ccc3ccccc3n2)nc1	3.5µM*	3.2µM*	1.7µM*	2.5µM*	9.2µM*
Cc1ccc(C)c(C(=O)COC(=O)c2cccc(N3C(=O)c4c(C)nc5ccccc5c4C3=O)c2)c1	?	-10%	1.5µM*	?	14%
CCOc1ccc(N=Nc2c(C)noc2C)cc1	-1%	16%	?	2%	8%
O=C(O)c1ccc(-c2nc(-c3ccc(Cl)c(Cl)c3)cs2)cc1	?	129%	13µM*	3.2µM*	0%
COc1ccc2ccccc2c1/C=N/NC(=O)c1ccccc1F	-2%	·	21µM*	2%	0%
Cc1cc(C)c[n+](CC(=O)c2ccccc2)c1	-4%	·	0%	7%	0%
CCOc1ccc(-c2nnc(NC3=NCCCCC3)o2)cc1	1.6µM*	13µM*	4.8µM*	?	2.3µM*
OCCNc1ncnc2c1cnn2Cc1ccccc1	-4%	·	-2%	1%	0%
CCn1c(NCc2ccc(OC)cc2)nc2ccccc21	7%	·	?	1%	11%
O=C(/C=C/c1ccc2c(c1)OCO2)c1ccc(F)cc1	4%	2%	4.3µM*	1%	9%
O/C(=C\c1ccc2ccccc2n1)c1ccncc1	1.4µM*	·	2.4µM*	2.5µM*	?
O=C1OC(c2ccc(Cl)cc2)=N/C1=C\C=C\c1ccco1	-4%	-11%	?	-2%	1%
